Source: ChEMBL document CHEMBL3433997, “St. Jude Leishmania screening dataset” (2016)

Tests used:
Type in all cases: functional
[1] = molecular target: Solute carrier family 2, facilitated glucose transporter member 1 (Homo sapiens) (UniProt P11166); assay: ST_JUDE_LEISH: Cytotoxicity at 2uM final concentration against transgenic Leishmania Mexicana promastigotes LmGLUT1 that are glucose transport deficient and complemented with the human glucose transporter GLUT1. Activity is measured by DNA content using SYBR green in vitro
Sequence of Solute carrier family 2, facilitated glucose transporter member 1 (Homo sapiens) (P11166 whole entry): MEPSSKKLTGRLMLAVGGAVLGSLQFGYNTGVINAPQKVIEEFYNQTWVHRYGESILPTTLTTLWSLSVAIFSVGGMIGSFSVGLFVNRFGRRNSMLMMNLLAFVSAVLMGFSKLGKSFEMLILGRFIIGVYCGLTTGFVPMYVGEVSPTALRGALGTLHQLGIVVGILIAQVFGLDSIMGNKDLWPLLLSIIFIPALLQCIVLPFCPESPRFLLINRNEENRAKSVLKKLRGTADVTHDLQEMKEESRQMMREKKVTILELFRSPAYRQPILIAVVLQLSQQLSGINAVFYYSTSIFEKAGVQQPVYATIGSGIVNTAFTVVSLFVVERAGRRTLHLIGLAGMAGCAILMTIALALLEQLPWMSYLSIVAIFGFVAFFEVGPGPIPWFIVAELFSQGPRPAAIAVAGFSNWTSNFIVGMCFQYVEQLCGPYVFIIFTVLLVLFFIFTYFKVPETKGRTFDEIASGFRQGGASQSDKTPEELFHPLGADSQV

[2] = molecular target: Hexose transporter 1 (Plasmodium falciparum) (UniProt O97467); assay: ST_JUDE_LEISH: Cytotoxicity at 2uM final concentration against transgenic Leishmania Mexicana promastigotes LmPfHT that are glucose transport deficient and complemented with the Plasmodium falciparum hexose transporter. Activity is measured by DNA content using SYBR green in vitro
[3] = molecular target: Glucose transporter (Leishmania mexicana) (UniProt O61059); assay: ST_JUDE_LEISH: Cytotoxicity at 2uM final concentration against transgenic Leishmania Mexicana promastigotes LmGT2 that are glucose transport deficient and complemented with the L. Mexicana glucose transporter 2. Activity is measured by DNA content using SYBR green in vitro

Structure (SMILES) | inhibition [1] [%] | inhibition [2] [%] | inhibition [3] [%]
O=C(Nc1cccc(CN2CCCN(Cc3ccc4c(c3)OCO4)CC2)c1)c1ccc(Cl)c(Cl)c1 | 6.43 | 5.95 | 8.61
c1ccc2c(c1)CN(CC1CCOCC1)CC1(CCN(Cc3c[nH]c4cnccc34)CC1)O2 | 0.57 | 1.23 | 0.88
COc1ccc(NC(=O)/C=C/c2ccccc2Cl)cc1OCCN1CCC(NCc2cccnc2)CC1 | 3.65 | 2.5 | 1.91
CC1(C)NC(N)=NC(=N)N1OCc1cccs1 | 10.6 | 7.52 | 7.36
Nc1nc2c(cnn2CCCCCCCP(=O)(O)O)c(=O)[nH]1 | -0.8 | 0.25 | -0.36
CSC1=NC(=Nc2ccccc2C)C2(CCC(C(C)(C)C)CC2)N1c1ccccc1Cl (stereo unspecified) | -1.03 | -3.95 | -2.88
COc1cccc(CNC[C@@H](O)[C@H](Cc2ccccc2)NC(=O)c2cc(OC(C)C)cc(N3CCCCS3(=O)=O)c2)c1 | 0.5 | -0.88 | -0.67
CN1CCc2cc(Br)c(O)cc2C1Cc1ccccc1Cl (stereo unspecified) | -1.43 | -1.61 | -2.87
COc1ccc2oc(=O)c(C#N)c(O)c2c1 | -0.47 | -0.32 | 0.54
COc1cc(NCC(O)CNc2cc(OC)c3ccccc3n2)nc2ccccc12 | 33.2 | 12.5 | 4.93
O=C(Nc1cc(C(F)(F)F)cc(C(F)(F)F)c1)Nc1cc(C(F)(F)F)cc(C(F)(F)F)c1 | 1.91 | 4.29 | 3.86
Cc1ccc(NC(=O)c2nc(N3CCN(c4ccncc4)CC3)ccc2Cl)cc1F | 13.1 | 7.01 | 5.57
NC1=NC(c2ccccc2)N(OCc2ccccc2)C(N)=N1 (stereo unspecified) | 0.52 | 0.08 | 0.06
Cc1cc(N[C@@H](Cc2ccccc2)C(=O)NC2CCCC2)nc(NCC2CCCCC2)n1 | 3.03 | 3.67 | 0.45
CS(=O)(=O)c1ccc(CCNCc2ccc(-c3ccc(CN(C(=O)C4CC(=O)c5ccccc54)C4CCN(Cc5ccccc5)CC4)cc3)nc2)cc1 (stereo unspecified) | 1.6 | 1.34 | 2.34
Clc1ccc(CNCCCCCCCNCc2ccc(Cl)c(Cl)c2)cc1Cl | -1.86 | -1.24 | -0.86
CC(C)CCN(Cc1cncn1Cc1cccc(Cl)c1)C(=O)c1cncc(-c2ccccc2)c1 | 5.13 | 6 | 5.78
Cc1nc(-c2ccc(-c3ccc(C(=O)Nc4ccc(I)c(OCCN5CCCC5)c4)cc3)c(C)c2)no1 | 3.85 | 3.48 | 1.38
COC(=O)c1sc2ccccc2c1NC(=O)c1ccc(C)c(C)c1 | 5.3 | 4.87 | 5.56
O=C(Cc1c[nH]cn1)Nc1ccc(-c2ccc(-c3nc4cc(C(F)(F)F)ccc4[nH]3)s2)cc1 | -0.37 | -0.36 | -0.01
Cc1cc(-c2ccc(CNCCc3cccs3)cc2)ccc1S(=O)(=O)NCc1ccccc1 | 13 | 17.3 | 8.49
CCCCOP(=O)(OCCCC)C(=Cc1ccc(O)c2ccccc12)P(=O)(OCCCC)OCCCC | 5.02 | 4.67 | 5.24
CN(C)Cc1cccc(-c2ccc(NC(=O)c3ccc4c(=O)n(Cc5ccoc5)cnc4c3)cc2)c1 | 63.7 | 54.6 | 24.1
Nc1ccnc(N2CCC(CCOc3ccnc4cc(Cl)ccc34)CC2)c1 | 11.9 | 22.8 | 6.6

Structure (SMILES) | inhibition [1] [%] | inhibition [2] [%] | inhibition [3] [%]
C=CCOC(=O)O[C@@H]1[C@@H](OC(=O)OCC=C)[C@@H](OC)O[C@H](COC(c2ccccc2)(c2ccccc2)c2ccccc2)[C@H]1OC(=O)OCC=C | 4.46 | 3.53 | 4.42
CN1CCN(c2ccc(-c3cccc(NC(=O)c4cccc([N+](=O)[O-])c4)c3)nn2)CC1 | 3.29 | 1.6 | 1.84
COc1ccc2nccc([C@@H](O)CN3CCC(NCc4cc5c(cc4F)SCC(=O)N5)CC3)c2n1 | 9.08 | 7.72 | 8.6
CC[C@@]1(O)C(=O)OCc2c1cc1n(c2=O)Cc2c-1nc1cc3c(cc1c2CN1CCN(C)CC1)OCCO3 | 7.46 | 15 | 3.83
Cc1ccc(N(CCC(=N)N)Cc2ccccc2)cc1 | 8.97 | 3.59 | 4.68
CN(C)CCNC(=O)N1CCCN(c2ncnc3cc(-c4ccc(Cl)cc4)sc23)CC1 | -0.35 | -1.89 | 0.1
O=S(=O)(NC1CCN(c2ccnc3cc(Cl)ccc23)C1)c1ccc(F)cc1 (stereo unspecified) | 0.47 | 1.68 | 1.83
c1cc2[nH]c(CCCCCc3nc4cc(C5=N[C@@H]6CCCC[C@@H]6N5)ccc4[nH]3)nc2cc1C1=N[C@@H]2CCCC[C@@H]2N1 | 3.32 | 2.96 | 1.81
COc1ccccc1NC(=O)Nc1cccc(-c2ccc(-c3nc4cccc(C)c4[nH]3)s2)c1 | 3.95 | 6.34 | 3.94
CN(C)CCCOc1cccc(NC(=O)Nc2ccc(Cl)c(Cl)c2)c1 | -1.47 | -0.6 | -1.24
FC(F)(F)c1ccc(CNC2CCN(CC3CCCCC3)CC2)cc1 | 7.89 | 7.71 | 8.5
CC(C)N1CCN(C(CN2CCN(CCCOc3ccc4nonc4c3)CC2)c2ccc(F)cc2)CC1 (stereo unspecified) | -0.47 | -1.18 | -1.91
CC(CCc1ccccc1)NCC(O)c1ccc2c3c(cccc13)C(=O)N2C (stereo unspecified) | 1.56 | 0.34 | -0.76
CS(=O)(=O)c1ccc(CNCc2ccc(-c3cccc(-c4nc5cc(F)ccc5[nH]4)c3)cc2)cc1 | 3.3 | 1.83 | 2.88
COC(=O)C(Cc1ccccc1)NC(=O)NC1CCN(c2ccnc(Nc3ccc(F)cc3)n2)C1 (stereo unspecified) | 1.44 | 0.86 | 3.07
N#Cc1cccc(C(O)C2CN(CCC3CCCCC3)CCC2(O)c2ccccc2)c1 (stereo unspecified) | -1.82 | -0.13 | 2.48
O=C(NC1CCN(Cc2ccccc2)CC1)c1ccc(-c2nc3cc(Cl)c(Cl)cc3[nH]2)s1 | 0.03 | 1.08 | 1.39
Cc1cc(NC(=O)Nc2ccc(N(C)C)cc2)c2cc(Cl)ccc2n1 | 1.15 | 0.69 | 0.88
CCOc1cccc(C(=O)Nc2ccc(-c3nc4ccccc4[nH]3)cc2)c1 | 4.46 | 3.79 | 3.58
OCCNc1nc(Nc2ccc(Cl)cc2)nc2ccccc12 | 6.17 | 4.56 | 1.54
Cc1cc(=O)c2cc(-c3ccc(OC(F)(F)F)cc3)ccc2[nH]1 | -2.2 | 0.49 | -0.86
CCN(CCC1(c2ccc(Cl)c(Cl)c2)CN(C(=O)c2cc(OC)c(OC)c(OC)c2)CCO1)C1CC2c3ccccc3CC21 (stereo unspecified) | -0.68 | 1.17 | -0.3
O=C(Nc1cccc(-c2cccc(-c3nc4cc(C(F)(F)F)ccc4[nH]3)c2)c1)Nc1ccc(F)c(F)c1F | -0.38 | -0.91 | 0.55
COc1ccc(-c2cc3ncnc(N4CCN(CCN5CCCC5)CC4)c3s2)cc1 | 2.34 | 0.99 | 0.9

Structure (SMILES) | inhibition [1] [%] | inhibition [2] [%] | inhibition [3] [%]
O=C(NCc1cccc(C(F)(F)F)c1)c1ccc(-c2nc3cc(F)c(F)cc3[nH]2)cc1 | 1.11 | -2.13 | 4.61
COc1cccc(Nc2nc(N)c3ccccc3n2)c1 | 22.4 | 18.8 | 7.62
COc1ccc(C=NN=c2cc[nH]c3ccccc23)c2ccccc12 | 2.52 | 7.49 | 5.88
O=C(Nc1ccc(-c2cccc(-c3nc4cc(F)ccc4[nH]3)c2)cc1)Nc1ccc(Cl)c(Cl)c1 | 3.29 | 1.92 | 3.36
C[C@H](NC(=O)c1c(CN2CCC(N3CCCCC3=O)CC2)c(-c2cccs2)nc2ccccc12)C1CCCCC1 | 4.3 | 0.29 | 0.41
Cc1cccc2nc(-c3cccc(-c4cccc(NC(=O)NC5CC5c5ccccc5)c4)c3)[nH]c12 (stereo unspecified) | 1.8 | 2.2 | 5.21
O=C(Nc1ccc(F)c(C(F)(F)F)c1)NC1CCN(CCCCCNC(=O)C2CC2c2ccc(Cl)c(Cl)c2)CC1 (stereo unspecified) | 4.2 | 3.79 | 4.44
Cc1ccc2[nH]cc(/C=C/C(=O)NC3CCC(CCN4CCc5ccc(C#N)cc5CC4)CC3)c2c1 (stereo unspecified) | 0.83 | 4.1 | -2.82
CCC[C@@H]([C@@H](CC1CCCCC1)C(=O)NC(C(=O)Nc1nccs1)C(CC)c1ccccc1)N(O)C=O (stereo partly specified) | 0.29 | 0.04 | 0.64
O=C(/C=C/c1ccc(Cl)c(Cl)c1)NCCCCN1CCC(c2c[nH]c3ccccc23)CC1 | -2.39 | 0.39 | -0.01
O=C(Nc1cccc(CN2CCCN(Cc3ncc[nH]3)CC2)c1)c1ccc(Cl)c(Cl)c1 | 2.9 | 3.94 | 5.79
Cc1nc(SCC(=O)N2CCCC2=O)c2c(C)c(C)sc2n1 | 8.94 | 8.95 | 6.78
FC(F)(F)c1ccc2[nH]c(-c3ccc(-c4ccc(CNCc5ccccc5)cc4)cc3)nc2c1 | 8.83 | 6.65 | 6.47
COc1cc(C)ccc1S(=O)(=O)N1CCCCC(c2ccc(C(F)(F)F)cc2)=N1 | 10.8 | 11.2 | 10.3
OC1=C2C(=Nc3ccccc3SC2c2cccs2)c2ccccc21 (stereo unspecified) | 12.2 | 10.8 | 1.64
CC(C)(C)COc1ccc2c(N)n[nH]c2c1 | -1.62 | -1.52 | -0.66
O=C(N[C@H]1CCN(Cc2ccc(OCCN3CCNCC3)c(Br)c2)C1)c1ccc(Cl)c(Cl)c1 | 0.35 | 0.16 | 1.51
O=C(c1csc(-c2cccnc2)n1)N1CCc2cc3nccc(N4CCN5CCC[C@H]5C4)c3cc21 | 15 | 8.81 | 5.59
c1ccc(-n2cncn2)cc1 | 0.46 | 1.47 | 4.67
Cc1ccc(S(=O)(=O)N2CCN(C(=O)c3cc(-c4cccs4)n[nH]3)CC2)c(C)c1 | 2.83 | 2.34 | -0.33
Clc1ccc(-c2cnc3ccc(NCc4ccncc4)nn23)cc1 | 2.08 | 0.84 | -0.5
COc1cc(N(C)Cc2cnc3nc(N)nc(N)c3n2)cc(OC)c1OC | 4.09 | 3.84 | 3.15
CO/C(=C\C=C\c1cc2cc(Cl)c(Cl)cc2[nH]1)C(=O)NC1CC(C)N(C)C(C)C1 (stereo unspecified) | -2.9 | -0.97 | -1.43
CC(C)Oc1ccc2ccccc2c1CNCCCCCCNCc1c(OC(C)C)ccc2ccccc12 | 31.1 | -0.9 | 50.6
